From PubChem BioAssay AID2551 (National Center for Advancing Translational Sciences (NCATS), 2010)
Among all 310,000 compounds or so, about 17,000 (5.5%) were called active. Inconclusive results (about 11%) are left out. Shown is part of a subset that was picked to be rich in actives. Where a call stands in place of a potency, no number is given. Values without a mark were called inactive. The call rests on the fitted dose curve; in most records, active means well fitted inhibition curve with a large enough effect; inconclusive means small, poorly fitted or top-dose-only effect, or effect the other way; inactive means no such curve, though single readings can be large or run the other way.

These molecules were tested against Nuclear receptor ROR-gamma (Mus musculus) (UniProt P51450) (assay: qHTS for inhibitors of ROR gamma transcriptional activity). Conditions: Drosophila S2 Gal4-RORgamma UAS-luciferase reporter, 20 h; series mostly up to 53.6 µM.
Procedure, shortened: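 Drosophila Schneider cells stably carrying a metallothionein-driven Gal4 DBD–ROR gamma fusion and a UAS-Photinus luciferase reporter were exposed to compound for 1 hr, then induced with copper sulfate (700 uM final) for 20 hr at ambient temperature before luminescence reading.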
Further: nearly all actives have a fitted effect of over 60% in size.
Potency means the concentration at half of the fitted maximal effect.

Sequence of Nuclear receptor ROR-gamma (Mus musculus) (P51450 whole entry, looked up, the tested form may be a part): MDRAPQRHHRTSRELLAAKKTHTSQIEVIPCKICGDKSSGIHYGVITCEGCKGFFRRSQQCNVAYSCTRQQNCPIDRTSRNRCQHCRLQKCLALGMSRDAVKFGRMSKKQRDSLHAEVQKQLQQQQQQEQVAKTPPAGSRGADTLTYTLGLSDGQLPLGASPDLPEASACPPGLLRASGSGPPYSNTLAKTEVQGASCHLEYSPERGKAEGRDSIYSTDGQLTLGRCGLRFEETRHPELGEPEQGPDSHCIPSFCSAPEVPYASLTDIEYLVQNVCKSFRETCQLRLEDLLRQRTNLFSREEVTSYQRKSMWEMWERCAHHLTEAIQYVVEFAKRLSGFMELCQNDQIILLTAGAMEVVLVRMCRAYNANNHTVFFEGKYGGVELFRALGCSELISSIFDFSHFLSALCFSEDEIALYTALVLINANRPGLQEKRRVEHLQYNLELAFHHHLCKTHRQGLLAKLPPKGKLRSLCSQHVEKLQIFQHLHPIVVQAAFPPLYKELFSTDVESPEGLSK

SMILES | Potency | activity change, negative = inhibition
CC(=O)N1CCN(CC(c2ccccc2)c2ccccc2)CC1 | inactive | 
O=C1CCCc2c1nc(-c1cccc(Cl)c1)n2O | inactive | 
Cn1c(CCNS(=O)(=O)c2ccc(F)cc2)nnc1SCc1cccnc1 | inactive | 
Cc1cccc(N2CCN(S(=O)(=O)c3ccc(-c4cc(C)no4)s3)CC2C)c1 (stereo unspecified) | inactive | 
COc1ccccc1NC(=O)c1ccc(N2CC3CC(C2)c2cccc(=O)n2C3)c(NC(=O)c2cccnc2)c1 (stereo unspecified) | inactive | 
CCCc1cc(=O)oc2cc(OCC(=O)Nc3ccc(CN4CCOCC4)cc3)c(Cl)cc12 | inactive | 
COc1ccc(CNC(=O)Cc2ccc(-c3ccccc3)cc2)cc1OC | inactive | 
Cc1cc(C)c(C#N)c(N2CCC(C(N)=O)CC2)n1 | inactive | 
CCOC(=O)c1c(S(=O)(=O)Nc2ccc(CN3CCC(C)CC3)cc2)c(C)n(C)c1C | inactive | 
CC(=O)c1nn(-c2cccc(C(F)(F)F)c2)c(=O)[nH]c1=O | inactive | 
O=C(CNC(=O)c1ccc(-c2ccccc2)cc1)OCc1ccc(Cl)cc1 | inactive | 
Cc1cccc(N=C2NC(=O)/C(=C/c3cn(C)c4ccccc34)S2)c1 | 12.6 µM (active) | 
Cc1ccc(CC2CC(=O)N(c3cc(C)ccc3C)C2=O)cc1 (stereo unspecified) | inactive | 
CC1(C)C2CCC1(C)C(OC(=O)CCn1ccnc1)C2 (stereo unspecified) | 11.2 µM (active) | 
Cc1nc(-c2ccccc2)sc1C(=O)/C=C/N(C)C | inactive | 
CCCCc1nc2cc(C(=O)N3CCCCC3CCO)ccc2o1 (stereo unspecified) | inactive | 
Oc1c(Br)cc(/C=N/NC(=S)NCC2CCCO2)cc1Br (stereo unspecified) | 0.1 µM (active) | 
Cc1ccccc1N/N=C/c1ccc(N2CCOCC2)cc1 | inactive | 
COC(=O)Cn1cc(/C=C/[N+](=O)[O-])c2ccccc21 | 10 µM (active) | 
COc1ccccc1S(=O)(=O)c1c(C)cc(C)[nH]c1=O | inactive | 
COc1ccc(COC(=O)N/N=C(\C)CC(=O)Nc2ccc(Cl)cc2)cc1 |  | 5.64% [at 10 µM]
COc1ccc(C(=O)Nc2ccc(C(=O)NCC3CCCO3)cc2)c(OC)c1OC (stereo unspecified) | inactive | 

SMILES | Potency | activity change, negative = inhibition
CC(=O)c1cc(CN2CCC(n3nccc3NC(=O)c3ccccc3Cl)CC2)cs1 | inactive | 
COc1ccccc1NC(=S)N1CCC(NC(=O)C23CC4CC(CC(C4)C2)C3)CC1 | inactive | 
COCCCn1c(Cc2csc(Nc3cccc(Cl)c3)n2)nnc1SCC(=O)OC1CCCCC1 | 11.2 µM (active) | 
CCc1ccc(N(C(=O)c2csnn2)C(C(=O)NC2CCCCC2)c2cccnc2)cc1 (stereo unspecified) | inactive | 
CCN1C(=O)c2cccc3c(S(=O)(=O)Nc4ccccc4O)ccc1c23 | inactive | 
COc1ccc(CN2CC(C(=O)NCCc3ccc(Cl)cc3)CC2=O)cc1 (stereo unspecified) | inactive | 
Cc1ccc(C(=O)O)cc1NC(=O)c1ccc(Cn2nc(C)c(Cl)c2C)o1 | inactive | 
O=c1cc(-c2ccc(O)c(O)c2)oc2cccc(O)c12 | 14.1 µM (active) | 
C=CCn1cc(Cl)cc(C(=O)Nc2ccccc2)c1=O | inactive | 
C/C(Cc1ccccc1)=N\NC(=O)CNC(=O)c1ccc2c(c1)OCCO2 | inactive | 
CCN(CC)S(=O)(=O)c1ccc(NC(=O)c2cnc(C)cn2)cc1 | inactive | 
CN(C)CCCn1c(SCc2ccc(Cl)cc2)nnc1-c1ccncc1 | inactive | 
O=C(NCCN1CCCC(O)C1)c1cc(COc2c(F)cccc2F)on1 (stereo unspecified) | inactive | 
COc1ccc(NC(=O)c2nc(-n3nc(C)cc3C)ccc2Cl)cc1Cl | inactive | 
COC(=O)Cc1ccc(Oc2ncc(C(F)(F)F)cc2Cl)cc1 | inactive | 
C=CCN1C(=O)C2(OCCCO2)c2cccc(Cl)c21 | inactive | 
CC(=O)Nc1cccc(Nc2nc(-c3cccs3)nc3ccccc23)c1 | inactive | 
CN(C(=O)c1ccccn1)c1nnc(-c2ccccn2)s1 | 10 µM (active) | 
O=C(C1CC(=O)N(C2CCCCC2)C1)N1CCN(c2ccccc2)CC1 (stereo unspecified) | inactive | 
COC(=O)CSc1nnc(NC(=O)CCc2ccccc2)s1 | inactive | 
CCOC(=O)N1CCN(Cc2nc(N)nc(Nc3ccc(C)cc3)n2)CC1 | inactive | 
Cc1cccc(N(C)C(=O)c2cc(S(=O)(=O)N3CCCCC3)c[nH]2)c1 | inactive | 

SMILES | Potency | activity change, negative = inhibition
O=C(NCCCn1ccnc1)/C(=C\c1ccccc1F)NC(=O)c1ccccc1 | inactive | 
C=CCn1c(COc2ccccc2)nnc1SCC(=O)NCC(=O)OCC | inactive | 
NS(=O)(=O)c1ccc2nc(NC(=O)CS(=O)(=O)c3ccc(F)cc3)sc2c1 | inactive | 
COc1ccc2c(C)c(CCC(=O)NC3CC3)c(=O)oc2c1C | inactive | 
COc1ccccc1C(=O)OCC(=O)NCCNC(=O)COC(=O)c1ccccc1OC | inactive | 
CCn1c(SCC(=O)NNC(=O)c2ccc(OC)cc2)nnc1C(C)C | inactive | 
Fc1ccc2nc(Nc3nc4c(s3)CCCC4)sc2c1 | 3.16 µM (active) | 
C=CCn1c(COc2cccc3cccnc23)nnc1SCC(=O)OC | inactive | 
N#C/C=C/N1CCN(Cc2ccc3c(c2)OCO3)CC1 | inactive | 
O=C(COC(=O)Cc1ccc(F)cc1)Nc1cc(S(=O)(=O)N2CCOCC2)ccc1N1CCCC1 | inactive | 
Oc1ccc(-n2nnnc2SCc2c(F)cccc2Cl)cc1 | inactive | 
CCCc1[nH]nc2c1C(c1c(C)nn(-c3ccccc3)c1Cl)C(C#N)=C(N)O2 (stereo unspecified) | inactive | 
Cn1cc(CCC(=O)NC2CC2)c2ccccc21 | inactive | 
O=C(CSCc1ccccc1)Nc1ccccc1 | inactive | 
O=C(CSc1ccccc1)Nc1nnc(/C=C/c2ccccc2)s1 | 20 µM (active) | 
CC1Cc2cc(/C(O)=C3\C(=O)C(=O)N(Cc4cccnc4)C3c3ccccc3F)ccc2O1 (stereo unspecified) | inactive | 
CC(C)CCN1NC2(CCC(C)CC2)NC1=S (stereo unspecified) | 7.08 µM (active) | 
O=C(CCn1nnc2ccccc21)OCC(=O)c1ccc([N+](=O)[O-])cc1 | inactive | 
Cc1ccc(OCC(=O)NC(C)c2ccccc2)c([N+](=O)[O-])n1 (stereo unspecified) | inactive | 
O=C(Nc1ccc(S(=O)(=O)N2CCCCC2)cc1)C1CC(=O)N(c2ccc(F)cc2)C1 (stereo unspecified) | inactive | 
CCOC(=O)N1CC=C2C(C#N)=C(N)C(C#N)(C#N)[C@H](c3cccs3)[C@H]2C1 | inactive | 
O=C(N/N=C\c1cccc(Br)c1)c1ccccc1-n1cccc1 | inactive | 

SMILES | Potency | activity change, negative = inhibition
CN(C)c1ccc(/C=N/Nc2cc(N3CCOCC3)nc(N3CCOCC3)n2)cc1 | inactive | 
CCOc1ccccc1Oc1cn[nH]c1-c1ccc(OC)cc1O | 8.91 µM (active) | 
COc1ccc(N2C(=O)C3CCCN3C2c2cccc(OC)c2)cc1 (stereo unspecified) | inactive | 
c1ccc(CN=C2Nc3ccccc3CS2)nc1 | 11.2 µM (active) | 
CCCOc1ccc(N/C=C/C(=O)C(C)(C)C)cc1 | inactive | 
Cc1ccc(S(=O)(=O)N(Cc2ccccc2)c2ccccn2)cc1[N+](=O)[O-] | inactive | 
CC(NS(=O)(=O)c1ccccc1)c1n[nH]c(=S)n1-c1ccccc1 (stereo unspecified) | inactive | 
CCC(=O)/C(=C(/O)c1ccccc1)c1nc2ccccc2[nH]1 | 6.31 µM (active) | 
CC(CCc1ccc(O)cc1)NCc1ccc(Cl)cc1Cl (stereo unspecified) | inactive | 
Cc1cc2oc(=O)cc(CN3CCN(Cc4ccccc4)CC3)c2cc1C | inactive | 
O=C(C[n+]1cc(Br)cc2ccccc21)c1ccc(F)cc1 | inactive | 
CC(=O)Nc1ccc(N2C(=O)C3C4C=CC(CC4)C3C2=O)cc1 (stereo unspecified) | inactive | 
C=CCc1cccc(/C=N/NC(=O)COc2ccc(-n3cnnn3)cc2)c1O | 8.91 µM (active) | 
CN(CC1CCCN(CCc2cccc(C(F)(F)F)c2)C1)C(=O)c1ccc2nc[nH]c2c1 (stereo unspecified) | inactive | 
COc1cccc(N(CC(=O)NC2CCCC2)C(=O)CCCC(=O)Nc2ccccn2)c1 | inactive | 
Cc1nc2ccc(C(=O)N(C)CC3CCCN(CCc4ccc(Cl)cc4)C3)cc2[nH]1 (stereo unspecified) | inactive | 
CC1(C)CC(=O)C=C(Nc2ccccc2)C1 | inactive | 
OC(c1nc2ccccc2[nH]1)C(O)C(O)C(O)c1nc2ccccc2[nH]1 (stereo unspecified) | inactive | 
COCCNc1ncnc2c1nc1n2CCCC1 | inactive | 
COc1ccccc1/C=C/C(=O)NC(=S)N1CCOCC1 | 7.08 µM (active) | 
O=C(Nn1cnnc1)c1cc(Cl)ccc1Cl | inactive | 
COCCNC(=S)N/N=C/c1c(C)[nH]c2ccccc12 | 11.2 µM (active) | 

SMILES | Potency | activity change, negative = inhibition
COC(=O)c1sccc1NC(=O)c1ccc(Cl)cc1 | inactive | 
S=C(NCCc1ccccc1)NCc1ccccc1Cl | 7.94 µM (active) | 
Cc1cccc(COc2ccccc2/C=N/Nc2ccc([N+](=O)[O-])cc2)c1 | inactive | 
COc1ccc(/C=N/NC(=O)Cn2cc(C(F)(F)F)ccc2=O)cc1 | inactive | 
CN(CC(=O)Nc1ccc(Cl)cc1)C(=O)CNC(=O)c1ccc2ccccc2c1 | inactive | 
Cc1ccc(S(=O)(=O)N2CCOCC2)cc1C(=O)NC(=S)N(Cc1ccccc1)C(C)C | 1.26 µM (active) | 
O=C(CN1CCCC1)Nc1sc2c(c1C(=O)Nc1ccccc1)CCCC2 | 5.01 µM (active) | 
COC(=O)Cc1[nH]n(-c2nc3ccccc3s2)c(=O)c1C(C)=Nc1ccc(OC)cc1 | inactive | 
COc1cc2[nH]c(=O)n(CCC(=O)NC3CCN(Cc4ccccc4)CC3)c(=O)c2cc1OC | inactive | 
CC(C)(C)C1CCC(C(=O)NCC(c2cccs2)N2CCOCC2)CC1 (stereo unspecified) | inactive | 
O=C(Nc1ccccc1C(F)(F)F)N1CCCC1c1cccnc1 (stereo unspecified) | inactive | 
CCC(C)(C)n1nnnc1C(c1ccccc1OC)N1CCSCC1 (stereo unspecified) | inactive | 
Cc1cccc(C(=O)Nc2ccccc2N2CCN(c3ccc(F)cc3)CC2)c1 | inactive | 
O=S(=O)(c1ccccc1)c1nc(Cc2ccccc2)oc1N1CCOCC1 | inactive | 
COc1ccc(NC(=O)c2cccc3c2C(=O)N(CC2CCCO2)C3)cc1OC (stereo unspecified) | inactive | 
CCOC(=O)[C@H]1[C@H]2COc3cc(OC)ccc3[C@@H]2N2C(=O)N(c3ccc(Br)cc3)C(=O)[C@@]12C | inactive | 
CN(C)/N=C/c1cc(Cl)cc([N+](=O)[O-])c1O | 11.2 µM (active) | 
N=c1oc2ccccc2cc1C(=O)NCc1ccccc1 | inactive | 
